# PubChem BioAssay (NCI)
# About 83,000 compounds went through this panel and 20% of them were active in at least one assay; those are over-represented in the sample as a whole.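 Cell lines were cultured in 96-well plates, exposed to a single compound concentration, and assessed for percent growth 48 hours later.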 Values without a mark were called inactive. The source made the active and inactive calls. How the source made its calls: active means growth percent below 10; inactive means the rest.
# Tests used:
# Assay in all cases: NCI-60 one-dose screen, 48 h (100 = growth as untreated, 0 = no growth, -100 = all killed)
# Conditions in all cases: 10 µM unless noted
# [1] = system: NCI-H23 lung
# [2] = system: NCI-H226 lung
# [3] = system: NCI-H322M lung
# [4] = system: HOP-62 NSCLC
# [5] = system: NCI-H460 lung
# [6] = system: HOP-92 NSCLC
# [7] = system: NCI-H522 lung
# [8] = system: A549/ATCC NSCLC
# [9] = system: 786-0 renal
# [10] = system: COLO 205 colon
# [11] = system: DU-145 prostate
# [12] = system: K-562 leukemia
# [13] = system: MALME-3M melanoma
# [14] = system: MDA-MB-231 breast
# [15] = system: RXF 393 renal
# [16] = system: SF-268 CNS
# [17] = system: SF-295 CNS
# [18] = system: SF-539 CNS
# [19] = system: UACC-257 melanoma
# [20] = system: M14 melanoma
SMILES,growth [1],growth [2],growth [3],growth [4],growth [5],growth [6],growth [7],growth [8],growth [9],growth [10],growth [11],growth [12],growth [13],growth [14],growth [15],growth [16],growth [17],growth [18],growth [19],growth [20]
OC[C@@H](O)C(O[C@@H]1O[C@H](CO)[C@H](O)[C@H](O)[C@H]1O)[C@H](O)[C@@H](O)CO (stereo not given in full),98.3%,103%,96%,96.7%,108%,82.1%,95.7%,110%,106%,110%,111%,104%,97.6%,97.3%,108%,109%,96.1%,101%,106%,99.9%
O=S(=O)(CCN1CCOCC1)Nc1cc(-c2ccc3ncnc(Nc4ccc(F)c(Cl)c4)c3c2)cnc1Cl,28%,26.9%,0.347% (active),-0.609% (active),14.8%,-20.8% (active),17.2%,10.3%,8.06% (active),-6.12% (active),15.6%,42.3%,-23.1% (active),-1.28% (active),-19% (active),16.8%,2.93% (active),-34.5% (active),-3.1% (active),14.5%
O=C(O)c1ccc(-n2cc(/C=N/Nc3ccc(Cl)cc3)c(-c3ccc(F)c(F)c3)n2)cc1,84.9%,95%,72.5%,107%,93.1%,81.5%,47.6%,78.9%,67.2%,99.7%,85.4%,7.69% (active),36%,93%,108%,71.1%,66.6%,88.2%,99.4%,57.5%
CCCCN(CCCC)c1ccc(C(=N)c2ccc(N(C)C)cc2)cc1,-46.1% (active),-46.4% (active),-32% (active),-84% (active),-88.5% (active),-32.7% (active),-66.1% (active),3.26% (active),-84.4% (active),-93.8% (active),-21% (active),-30.9% (active),-81.6% (active),-76.7% (active),-75% (active),-21.8% (active),-72.1% (active),-89.1% (active),-62.8% (active),-93.3% (active)
Cn1c(I)c(C#C[Si](C)(C)C)c(=O)[nH]c1=O,17.9%,78.9%,115%,76.4%,104%,-82.8% (active),-58.7% (active),86.3%,-10.8% (active),-59% (active),64.3%,-71.3% (active),-65.9% (active),9.45% (active),-86.3% (active),-8.38% (active),96.2%,96.7%,-36.5% (active),-50.1% (active)
CCOc1ccc(NC(=O)Nc2cc(C(C)C)ccc2C)cc1,79.2%,92.8%,90.8%,95%,106%,55.1%,46.4%,36.6%,13%,98.7%,93.2%,85%,105%,16.7%,-31.8% (active),69.2%,104%,90%,66.4%,93.4%
COc1ccc(-c2nnc(SCC(=O)N3CCN(c4cc5c(cc4F)c(=O)c(C(=O)O)cn5C4CC4)CC3)o2)cc1OC,101%,103%,96.2%,67%,104%,51.6%,88.6%,101%,69.3%,74.1%,99.3%,74.5%,101%,110%,118%,104%,89.1%,96.5%,101%,76.2%
COc1cc(/C=C2/Oc3cc4occc4c(OC)c3C2=O)ccc1OCC(=O)Nc1ccncc1,94.1%,95%,97.3%,85.7%,104%,97.4%,85.4%,101%,101%,107%,112%,107%,110%,89.9%,118%,105%,107%,97%,104%,98.8%
C=CC(=O)NC(=O)Nc1ccccc1Cl,103%,94.2%,90.2%,89.8%,102%,86.2%,6.09% (active),75.4%,74.3%,88.9%,48.4%,41.2%,83%,72.4%,88.7%,96.7%,101%,72.3%,71.9%,70%
Cc1ccc(Cn2cc(COc3ccc4c5ccnc(C)c5n(CCCc5ccccc5)c4c3)nn2)cc1,84.3%,98.9%,90.6%,87.1%,103%,68.6%,66.4%,94.2%,85.9%,92.2%,103%,62.3%,87.9%,75.8%,114%,95.9%,87.7%,89.9%,109%,86.2%
COc1ccc(Cl)cc1NC(=O)c1cc2c([nH]1)-c1nc(N)sc1CCC2,86.4%,95.6%,87.1%,102%,109%,132%,64.3%,69.6%,99.7%,121%,101%,74.7%,101%,105%,114%,98.2%,106%,99.4%,91%,97.6%
NC(N)=N/N=C/c1ccc([N+](=O)[O-])cc1,91.4%,101%,93.5%,104%,104%,104%,107%,109%,103%,113%,125%,117%,103%,101%,102%,103%,91.3%,105%,102%,105%
O=C1c2ccccc2OC=C(c2ccccc2)N1CCCCN1CCCCC1,67.2%,84.3%,91.2%,38.1%,46.7%,40.2%,25%,46.8%,95.4%,-33.6% (active),48.6%,15.6%,67.8%,73.8%,95.7%,55.5%,79.3%,95.7%,66.7%,68%
O=c1c2ccccc2sc2c(N3CCCC3)nc3ccccc3c12,88.7%,81.3%,110%,97.7%,96.7%,70.8%,100%,103%,102%,116%,99%,86.5%,136%,90.5%,103%,98.9%,115%,102%,106%,114%
CC(=O)c1ccc2c(c1)C1C=CCC1[C@H](c1cc3c(cc1Br)OCO3)N2 (stereo not given in full),27.1%,22.1%,64.8%,32.1%,7.92% (active),16%,-10.7% (active),23.4%,10.9%,-14% (active),-17% (active),4.19% (active),49.7%,16.9%,-12.4% (active),40.6%,-36.7% (active),-12.1% (active),75%,-7.21% (active)
